PubChem BioAssay AID485314 (National Center for Advancing Translational Sciences (NCATS), 2010)
Screen size: about 340,000 compounds; about 4,500 (1.3%) were called active. Roughly 5% stayed inconclusive and do not appear here. The entries come from a sample that favours actives as a whole. Unmarked numbers belong to inactive results. Calls follow the shape of the dose curve; as a rule, active = well fitted inhibition curve with a large enough effect; inconclusive = small, poorly fitted or top-dose-only effect, or another doubt; inactive = no such curve, though single readings can be large or run the other way.

Each molecule was assayed against DNA polymerase beta (Homo sapiens) (UniProt P06746) (assay: qHTS Assay for Inhibitors of DNA Polymerase Beta). Settings: Pol beta primer extension/strand displacement, fluorescence kinetic; series mostly up to 114 µM; activity change, negative = inhibition: at the top concentration.
Outline: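 Pol beta (10 nM) was preincubated with compound for 15 min at room temperature. The reaction was then started with 50 nM substrate and read immediately and after a further 10 min at room temperature.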
% is scaled to controls: 0 for no effect and ±100 for the full control effect; potency is read from the fitted curve at half-maximal effect.

SMILES	activity change, negative = inhibition [%]	Potency
CC(=O)c1ccc(N2CCN(C3C(=O)c4ccccc4N3C(C)=O)CC2)cc1 (stereo unspecified)	50.8	–
Cc1ccc(Cl)cc1NC(=O)Cc1ccc(-n2c(C)nc3cccnc32)cc1	-2.17	–
CCC(=O)Nc1ccc2nn(-c3ccc(F)cc3)nc2c1	21.1	–
Cc1cccc(-c2nnc(SCC(=O)N3CCCc4ccccc43)o2)c1	19.1	–
CC(=O)Nc1cc(C(=O)NCc2ccc(F)cc2Cl)ccc1Sc1ccc(Cl)cc1	-16.2	–
Cc1cccc(N2CCN(S(=O)(=O)c3ccc(-c4cc(C)no4)s3)CC2C)c1 (stereo unspecified)	0.87	–
CN(C)[C@@H]1C(=O)C(C(N)=O)=C(O)[C@@]2(O)C(=O)C3=C(O)c4c(O)ccc(Cl)c4[C@@H](O)[C@H]3C[C@@H]12	–	8.91 µM (active)
Cc1ccc2cc(CN(c3ccc(C)c(C)c3)S(C)(=O)=O)c(=O)[nH]c2c1	-21.3	–
COc1ccc(N2CCN(C(=O)COc3ccc4c(C)cc(=O)oc4c3)CC2)cc1	0.172	–
Nc1nc(NCC(=O)O)nc(N2CCCCCC2)c1[N+](=O)[O-]	13.4	–
Cc1csc(SCC(=O)Nc2sccc2C#N)n1	–	20 µM (active)
CCn1cc(C(=O)NCc2ccccc2)c(=O)c2cc(S(=O)(=O)N3CCCCC3)ccc21	8.9	–
Cc1cccc(NC(=O)CSc2nc(-c3ccco3)cc(C(F)(F)F)n2)c1C	-2.02	–
O=C(CS(=O)(=O)c1cccc2nsnc12)N1CCN(c2cccc(Cl)c2)CC1	-19.8	–
Cc1c(Cl)cnc(NC(=O)COC(=O)c2ccc(S(=O)(=O)NCc3ccco3)cc2)c1Cl	–	31.6 µM (active)
CC(C)c1ccc(Nc2nnc(SCC(=O)c3nnc(-c4ccccc4)o3)s2)cc1	–	39.8 µM (active)
CC(C)(C)c1ccc(C(=O)NCC(c2ccc(Cl)cc2)N2CCOCC2)cc1 (stereo unspecified)	-0.477	–
COc1ccc(CCNc2nc3c(-c4cccc(F)c4)nnn3c3ccccc23)cc1OC	40.6	–
C/C(=N\Nc1ncc(Cl)cc1Cl)c1ccc(S(=O)(=O)NCc2ccco2)cc1	13.7	–
Cc1ccc(CN2CCC(CNC(=O)c3cnn(-c4ccccc4Cl)c3C3CCN(C(=O)OC(C)(C)C)CC3)CC2)cc1	3.23	–
COc1cc(/C=N/NC(=O)CNC(=O)c2ccncc2)ccc1OC(C)=O	-0.998	–
Cc1ccc(NC(=O)CSc2nc3c([nH]c4ccccc43)c(=O)n2-c2ccccc2)cc1Cl	3.88	–
Cc1ccc(/C=C2\SC(=S)N(CCC(=O)Nc3ccc(O)cc3)C2=O)cc1	2.43	–
C/C(=N\NS(=O)(=O)c1ccc(Br)cc1)c1cccs1	19.8	–
Cc1ccc2nc(-c3ccncc3)cc(C(=O)Nc3ccc(OC(F)F)cc3)c2c1	–	8.91 µM (active)
O=C(C1CCC(Cn2c(=O)c3sccc3n(Cc3ccccc3F)c2=O)CC1)N1CCCCC1 (stereo unspecified)	-0.425	–

SMILES	activity change, negative = inhibition [%]	Potency
CCCCCOc1ccc(/C=C/C(=O)NCCc2nc3ccccc3[nH]2)cc1OC	–	15.8 µM (active)
COc1ccc([N+](=O)[O-])cc1NC(=O)COC(=O)/C=C/c1ccco1	-3.55	–
Cc1c(C(=O)NCc2ccccc2Br)oc2ccc3c(c12)C(=O)CC(C)(C)O3	-0.951	–
CCOC(=O)Cc1csc(SCc2cc(=O)oc3cc(O)ccc23)n1	31.2	–
C/C(=N\Nc1ncc(Cl)cc1Cl)c1cccs1	-23.8	–
Cc1cccc(Cn2c(SCc3ccc(C(=O)N4CCC(C)CC4)cc3)nc3ccncc32)c1	19.7	–
COc1ccc(/C=C2\SC(=S)N(CC(=O)NNC(=O)c3ccncc3)C2=O)cc1	29.9	–
CC1=Nc2cc(C(=O)NCc3ccc(C)cc3)ccc2Sc2ccc(Cl)cc21	8.49	–
CC(C)c1cc(C(=O)N/N=C/C(Br)=C/c2ccccc2)n[nH]1	-7.2	–
COc1ccc(N2CCN(S(=O)(=O)CCNC(=O)C(c3ccccc3)c3ccccc3)CC2)cc1	-0.733	–
Cc1nc2sc(C)c(C)n2c(=O)c1S(=O)(=O)NCCc1ccc(Cl)cc1	-2.13	–
Cc1cc(C(=O)OCC(=O)N2c3ccccc3NC(=O)C2(C)C)c(C)n1-c1ccccc1	-0.675	–
Cc1ccc(Nc2c(-c3ccc(N(C)C)cc3)nc3nc[nH]n23)cc1	5.92	–
Cc1ccccc1NC(=O)Cn1cc(C(=O)c2cccs2)c2ccccc21	-21.9	–
COc1ccc(N2CCN(C(=O)CSCc3nc(-c4ccccc4Cl)oc3C)CC2)cc1	-7.35	–
CN=C1S/C(=C\c2ccc(Sc3ccc(Cl)cc3)o2)C(=O)N1C	-12.7	–
Cc1cccc(NC(=O)C2CCN(C(=O)NC3CCCCC3)CC2)c1	7.66	–
CCN(CC)S(=O)(=O)c1nnc(NC(=O)COc2ccccc2Cl)s1	-0.683	–
CCOc1ccc(Nc2c(S(=O)(=O)c3ccccc3)cnc3ccccc23)cc1	-23.2	–
O=C(CC1CCCCC1)NCc1ccco1	-12.9	–
Cn1cc(S(=O)(=O)N2CCCCCC2)cc1C(=O)N1CCN(c2ccc(F)cc2)CC1	3.17	–
CCc1ccccc1N1CC(c2nc3ccccc3n2CCCCOc2ccccc2)CC1=O (stereo unspecified)	12	–
O=C(COC(=O)c1cc(S(=O)(=O)N2CCCCC2)ccc1Cl)NCc1ccco1	1.64	–
COc1cccc(/C=N/NC(=O)c2[nH]nc3c2CCc2ccccc2-3)c1O	–	8.91 µM (active)
CN1c2ccc(Cl)cc2-c2nc(SCC(=O)Nc3cc(F)ccc3F)ncc2S1(=O)=O	18	–
COc1ccc(NS(=O)(=O)c2cc3c4c(c2)CC(=O)N4CCC3)cc1Cl	1.58	–

SMILES	activity change, negative = inhibition [%]	Potency
CCOc1ccc(S(=O)(=O)Nc2ccc3oc4c(c3c2)CC(C)CC4)cc1 (stereo unspecified)	-14.6	–
Oc1cccc(/C=N/Nc2ccc(Cl)nn2)c1O	–	39.8 µM (active)
Cc1nn(Cc2ccccc2)c(C)c1C(=O)NCCN1C(=O)S/C(=C\c2ccc(F)cc2)C1=O	5.67	–
CSCCC(NC(=O)c1ccco1)C(=O)OCC(=O)Nc1ncc(Cl)c(C)c1Cl (stereo unspecified)	-18	–
Cc1cccc(NC(=O)/C(=C\c2ccco2)NC(=O)c2ccccc2)c1	0.753	–
COc1cccc(NC(=O)N(Cc2cn(C)c3ccccc23)C2CCCCCC2)c1	-7.08	–
COc1ccc(-c2cccc(NS(=O)(=O)c3cc(C)c(OC)c(C)c3C)c2)nn1	10.4	–
COc1ccc(N(Cc2cc3ccc(C)cc3[nH]c2=O)S(=O)(=O)c2ccccc2)cc1	6.72	–
Cc1cccc(NC(=O)CN(c2ccc(C(C)C)cc2)S(=O)(=O)c2c(C)nn(C)c2C)c1C	36.1	–
COC(=O)c1ccc(COc2ccc(/C=C/C(=O)c3ccc(OC)c(CSCC(=O)O)c3)cc2OC)cc1	–	31.6 µM (active)
CCCn1c2ccccc2c2cnn(CC(=O)N(CC)c3cc(C)ccc3C)c(=O)c21	1.29	–
Cc1nc2c(c(C)nn2-c2ccccc2)c(C)c1CCC(=O)NCCc1ccc(Cl)cc1	1.97	–
COc1cc(CNC(=O)c2cc3n(n2)CCCN(Cc2cccc(F)c2)C3=O)cc(OC)c1OC	-11.6	–
Cc1ccc2nc(/C(C#N)=C/c3ccccc3F)[nH]c2c1	0.138	–
COc1ccc(-n2ccnc(NCCc3ccc(Cl)cc3)c2=O)cc1OC	-12	–
O=C1Cc2cc(S(=O)(=O)Nc3ccc(OC(F)(F)F)cc3)cc3c2N1CCC3	-15.2	–
Cc1ccccc1Nc1nn2c(=O)c3ccc(C(=O)NCCc4ccc(Cl)cc4)cc3nc2s1	-0.38	–
COc1ccc2c(c1)Cc1sc(NC(=O)c3ccccc3Br)nc1-2	8.32	–
Cc1nn(CC(=O)O)c(=O)c2cc3cc(F)ccc3n12	16.8	–
CC(C)CNC(=O)COC(=O)/C=C/c1ccccc1[N+](=O)[O-]	24.6	–
CCCCCn1c(=O)[nH]c2cc(C(=O)NCCN(C)CCCC)ccc2c1=O	-2.03	–
O=C(Cc1ccc(S(=O)(=O)N2CCCC2)s1)NC1CCCCCC1	–	31.6 µM (active)
Cc1cccc(C(=O)c2cccc(C)c2)c1	10.4	–
Cc1ccc(-n2ncc3c(=O)n(-c4ccc(C)c(C)c4)c(-c4ccco4)nc32)cc1	-0.115	–
COc1cc([C@H](Cc2ccccc2)NC(C)=O)oc(=O)c1	–	17.8 µM (active)
Cc1ccccc1NC(=O)CN1C(=O)N/C(=C\c2cccn2-c2cccc(C(=O)O)c2)C1=O	–	2.24 µM (active)

SMILES	activity change, negative = inhibition [%]	Potency
Fc1ccc(C(Nc2ccc(Cl)c(C(F)(F)F)c2)c2nnc(-c3ccccc3)o2)cc1 (stereo unspecified)	19.5	–
COc1ccc(CCNC(=O)C(=O)NCC(c2ccco2)S(=O)(=O)c2cccs2)cc1OC (stereo unspecified)	-9.89	–
CCc1ccccc1NC(=O)Cc1ccc(NC(=O)N2CCCCc3ccccc32)cc1	7.27	–
Cc1cc(C)nc(N2CCN(c3ncnc4c3oc3ccccc34)CC2)n1	2.21	–
Cc1csc2nc(COC(=O)c3ccccc3NC(=O)c3ccccc3Cl)cc(=O)n12	-1.41	–
COc1ccc(-c2c3c(=O)n(C)c(=O)n(C)c3c3c(C)nc4ccccc4n23)cc1	-27.7	–
CSc1nnc(SCc2nc3sc(C(=O)O)c(C)c3c(=O)[nH]2)s1	–	6.31 µM (active)
COc1ccc(C(=O)CCC(=O)Nc2ccc(Cl)cc2)cc1	-4.79	–
CCCS(=O)(=O)Nc1cccc(-c2cn3ccsc3n2)c1	-12.8	–
CCc1ccc(NC(=O)N2CCN(C(=O)c3nsc4ccccc34)CC2)cc1	40.9	–
CCOC(=O)C1CCN(C(c2ccc(F)cc2)c2sc3nc(-c4ccco4)nn3c2O)CC1 (stereo unspecified)	1.93	–
CN(C(=O)c1ccc2c(c1)N(Cc1cccc(Cl)c1)C(=O)c1ccccc1S2=O)C1CCCCC1 (stereo unspecified)	4.04	–
Cc1ccc(C(=O)Oc2coc(CSc3nnc(NC(=O)c4cccs4)s3)cc2=O)cc1C	–	20 µM (active)
Cc1nnc(SCC2=C(C(=O)O)N3C(=O)C(NC(=O)Cn4nc(C)c(Cl)c4C)C3SC2)s1 (stereo unspecified)	–	39.8 µM (active)
O=C(CSc1nccn1Cc1ccc(F)cc1)NCc1ccccc1	2.98	–
O=C(Nc1ccccc1)/C(=C\c1ccco1)NC(=O)c1ccco1	-1.05	–
COc1ccc(Cl)cc1NC(=O)CCS(=O)(=O)c1ccc(Br)cc1	–	3.16 µM (active)
Cc1cc(C)c(/C=C/c2onc(C)c2S(=O)(=O)N2CCC(C(=O)Nc3ccc(Cl)cc3C)CC2)c(C)c1	0.277	–
COc1ccc2[nH]c(C(=O)Nc3ccccc3Cl)cc2c1	21.2	–
COc1ccc(S(=O)(=O)N(CCCN2CCCC2=O)Cc2cc3c(C)ccc(C)c3[nH]c2=O)cc1	–	89.1 µM (active)
Clc1ccccc1CSc1nnc(-c2ccco2)c(-c2ccco2)n1	–	4.47 µM (active)
O=C(CCCN1C(=O)/C(=C/c2ccco2)SC1=S)Nc1ccccc1	–	12.6 µM (active)
C=CCn1c(CSc2nc3ccccc3s2)nnc1SCC(=O)NCc1ccco1	–	39.8 µM (active)
